Data reported in PubChem BioAssay (NCATS).
Records with an inconclusive call do not appear. Calls of active or inactive are those of the source. Unless noted, the call rests on the fitted dose curve; in most records, active means well fitted curve in the direction sought with a large enough effect; inconclusive means small, poorly fitted or top-dose-only effect, or another doubt; inactive means no such curve, though single readings can be large; an effect the other way counts as inactive or inconclusive.

How the values were obtained:
[1] = target: Aldehyde dehydrogenase, mitochondrial (Homo sapiens) (UniProt P05091); experiment: qHTS for Inhibitors of the Aldehyde Dehydrogenase Family (ALDH2) Confirmatory screens (AID 2061303; active means well fitted inhibition curve with a large enough effect; title and protocol of this record describe different tests; further: nearly all actives have a fitted effect of over 45% in size; further: potency means the concentration at half of the fitted maximal effect)
[2] = qHTS for Inhibitors of the Aldehyde Dehydrogenase Family (ALDH1A2, ALDH1A3, ALDH2, ALDH3A1) (AID 2061307); further: nearly all actives have a fitted effect of over 50% in size; on Potency: test system not described further here; potency means the concentration at half of the fitted maximal effect
[3] = target: Aldehyde dehydrogenase, mitochondrial (Homo sapiens) (UniProt P05091); experiment: qHTS for Inhibitors of the Aldehyde Dehydrogenase Family (ALDH2) Primary screen (AID 2061308);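 further: plate controls were vehicle for no effect and reference inhibitor for full effect; nearly all actives have a fitted effect of over 55% in size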
[4] = target: Retinal dehydrogenase 2 (Homo sapiens) (UniProt O94788); experiment: qHTS for Inhibitors of the Aldehyde Dehydrogenase Family (ALDH1A2) Confirmation screens (AID 2061314); further: nearly all actives have a fitted effect of over 65% in size; further: potency means the concentration at half of the fitted maximal effect
[5] = target: Retinaldehyde dehydrogenase 3 (Homo sapiens) (UniProt P47895); experiment: qHTS for Inhibitors of the Aldehyde Dehydrogenase Family (ALDH1A3) Primary screen (AID 2061315);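 further: plate controls were DMSO vehicle for no effect and reference inhibitor for full effect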
[6] = target: Aldehyde dehydrogenase 1A1 (Homo sapiens) (UniProt P00352); experiment: qHTS for Inhibitors of the Aldehyde Dehydrogenase Family (ALDH1A1) Confirmatory screens (AID 2061316); further: nearly all actives have a fitted effect of over 65% in size; further: potency means the concentration at half of the fitted maximal effect
[7] = BET inhibitor-based combinations targeting novel dependencies in MECOM-rearranged (r) AML: SET-2 cell line (AID 2202231); settings: SET-2 AML cells viability, CellTiter-Glo luminescence, 48 h; viability: stronger effect = lower value, concentration not given here; further: nearly all actives have a fitted effect of over 35% in size; further: potency means the concentration at half of the fitted maximal effect;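 on viability: plate controls were DMSO treated cells for no effect and wells without cells for full effect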
Method in brief: (§1)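 A 48 hr incubation preceded viability reading by CellTiter-Glo, with 15 min room-temperature development. Dose series had 11 points; normalization used DMSO and empty wells; AUC was computed and mean-centered per line as Z-AUC.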

[8] = BET inhibitor-based combinations targeting novel dependencies in MECOM-rearranged (r) AML: OCI-AML3 cell line (AID 2202232); settings: Potency: OCI-AML3 viability; further: nearly all actives have a fitted effect of over 35% in size; further: potency means the concentration at half of the fitted maximal effect
Method in brief: as §1

[9] = BET inhibitor-based combinations targeting novel dependencies in MECOM-rearranged (r) AML: MV-4-11 cell line (AID 2202233); further: potency means the concentration at half of the fitted maximal effect; nearly all actives have a fitted effect of over 45% in size
Method in brief: (§2)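 Each compound is tested in an 11-point concentration series against 500 seeded cells/well for 48 hr. The luminescent viability signal is normalized to DMSO and blank wells, then reduced to AUC and a cell-line-centred Z-AUC.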

[10] = BET inhibitor-based combinations targeting novel dependencies in MECOM-rearranged (r) AML: HNT-34 cell line (AID 2202234); further: nearly all actives have a fitted effect of over 35% in size; further: potency means the concentration at half of the fitted maximal effect
Method in brief: as §2

[11] = BET inhibitor-based combinations targeting novel dependencies in MECOM-rearranged (r) AML: UCSD-AML1 cell line (AID 2202235); further: nearly all actives have a fitted effect of over 40% in size; further: potency means the concentration at half of the fitted maximal effect
Method in brief: as §2

[12] = BET inhibitor-based combinations targeting novel dependencies in MECOM-rearranged (r) AML: AML-191 cell line (AID 2202236; further: nearly all actives have a fitted effect of over 35% in size; further: potency means the concentration at half of the fitted maximal effect)
Method in brief: as §1

[13] = BET inhibitor-based combinations targeting novel dependencies in MECOM-rearranged (r) AML: AML-194 cell line (AID 2202237; further: potency means the concentration at half of the fitted maximal effect; nearly all actives have a fitted effect of over 40% in size)
Method in brief: as §1

[14] = target: Retinaldehyde dehydrogenase 3 (Homo sapiens) (UniProt P47895); experiment: qHTS for Inhibitors of the Aldehyde Dehydrogenase Family (ALDH1A3) Validation screen (AID 2061312); further: nearly all actives have a fitted effect of over 45% in size; further: potency means the concentration at half of the fitted maximal effect
[15] = target: Retinaldehyde dehydrogenase 3 (Homo sapiens) (UniProt P47895); experiment: qHTS for Inhibitors of the Aldehyde Dehydrogenase Family (ALDH1A3) Confirmatory screens (AID 2061311); further: nearly all actives have a fitted effect of over 60% in size; further: potency means the concentration at half of the fitted maximal effect

O=C(Cc1ccc(Cl)c(Cl)c1)Nc1ccc(S(=O)(=O)O)cc1
inactive: Potency [1] | Potency [2] | Potency [3] | Potency [4] | Potency [5] | Potency [6]

O=C(O)c1cccc(S(=O)(=O)Nc2nccs2)c1
inactive: Potency [1] | Potency [2] | Potency [3] | Potency [4] | Potency [6]

COc1cc(/C=C/C(=O)OC[C@H]2O[C@H](O[C@]3(CO)O[C@H](CO)[C@@H](O)[C@@H]3O)[C@H](O)[C@@H](O)[C@@H]2O)cc(OC)c1O
inactive: Potency [1] | Potency [2] | Potency [3] | Potency [4] | Potency [6]

CC1(C)CC2CC(C)(CN2S(=O)(=O)c2ccc(C(=O)Nc3cccc(S(=O)(=O)N4CCOCC4)c3)cc2)C1 (stereo not drawn)
active: Potency [1] 0.355 µM | Potency [2] 0.447 µM | Potency [4] 8.96 µM
inactive: Potency [3] | Potency [5] | Potency [6]

N[C@@H](CO)C(=O)Nc1ccc(Cl)cc1C(=O)c1ccc[nH]1
inactive: Potency [1] | Potency [2] | Potency [3] | Potency [5]

CC1(COc2ccc3c(c2)ncn3-c2ccc3cccc(N4CCC(N)CC4)c3n2)COC1
active: Potency [4] 14.2 µM | Potency [7] 13.2 µM | Potency [8] 7.42 µM | Potency [9] 0.0332 µM | Potency [10] 5.9 µM | Potency [11] 4.17 µM | Potency [12] 2.09 µM | Potency [13] 2.35 µM
inactive: Potency [1] | Potency [2] | Potency [3] | Potency [5] | Potency [6]

O=C(O)c1ccccc1OC1=NS(=O)(=O)c2ccccc21
inactive: Potency [1] | Potency [2] | Potency [3] | Potency [4] | Potency [5] | Potency [6]

O=C(Nc1ccc(Cl)c(Cl)c1)Nc1ccc(-c2ccncc2)s1
active: Potency [6] 8.96 µM
inactive: Potency [1] | Potency [2] | Potency [3] | Potency [4] | Potency [5]

CC(C)(C)OC(=O)N1CCN(c2ccc(NCc3ccc4c(-c5ccc(F)cc5)cc(=O)oc4c3)cc2)CC1
active: Potency [2] 5.04 µM
inactive: Potency [1] | Potency [3] | Potency [5]

CC(=O)Nc1ccc(OC2=NS(=O)(=O)c3ccccc32)cc1
inactive: Potency [1] | Potency [2] | Potency [3] | Potency [4] | Potency [5] | Potency [6]

COc1cccc(CNc2ccc(S(=O)(=O)Nc3ccc(C4CCNCC4)cc3)cc2)c1O
inactive: Potency [1] | Potency [2] | Potency [3] | Potency [5]

c1ccc(CN(Cc2ccccc2)Cc2nnc(-c3cc4ccccc4[nH]3)s2)cc1
active: Potency [1] 4 µM | Potency [2] 11.2 µM
inactive: Potency [3] | Potency [5]

O=c1c2ccccc2nc2sc(Nc3cccc(N4CCNCC4)c3)nn12
active: Potency [4] 10.1 µM | Potency [6] 12.7 µM
inactive: Potency [1] | Potency [2] | Potency [3] | Potency [5]

CCCc1nnc(-c2cnn(C)c2N)n1CCCn1ccnc1
inactive: Potency [1] | Potency [2] | Potency [3] | Potency [4] | Potency [5] | Potency [6]

N#Cc1c(-c2ccc(O)cc2)no[n+]1[O-]
inactive: Potency [1] | Potency [3] | Potency [5]
active: Potency [2] 12.7 µM

N#Cc1nc(Nc2ccccc2)nc(NC2CCCC2)n1
inactive: Potency [3] | Potency [5]
active: Potency [1] 1.78 µM | Potency [2] 0.631 µM

Cc1cc(F)ccc1[C@H]1C[C@@H](N2CCN3C(=O)CC[C@H]3C2)CCN1C(=O)N(C)[C@H](C)c1cc(C(F)(F)F)cc(C(F)(F)F)c1
active: Potency [14] 7.94 µM

CN[C@@H]1[C@H](O[C@H]2[C@H](O[C@@H]3[C@@H](O)[C@H](O)[C@@H](N=C(N)N)[C@H](O)[C@H]3N=C(N)N)O[C@@H](C)[C@]2(O)C=O)O[C@@H](CO)[C@H](O)[C@H]1O
inactive: Potency [14] | Potency [10]

COc1ccc(-n2cnc3cc(C(=O)N4CCCCC4)ccc32)cc1
inactive: viability [7] 112% | Potency [8] | Potency [10] | Potency [12]
active: Potency [9] 18.6 µM

CNC(=O)c1cc(Oc2ccc3nc(N[C@@H]4CCCC[C@H]4O)sc3c2)ccn1
inactive: Potency [11]
active: Potency [7] 20.9 µM | Potency [12] 14.8 µM

CC(=O)Nc1sc2c(c1-c1cccc(F)c1)CCNC2
active: Potency [4] 20.1 µM
inactive: Potency [1] | Potency [2] | Potency [15] | Potency [5] | Potency [6]

NC(=O)C1CCN(c2nccc(-c3ccc4c(c3)OCCO4)n2)CC1
active: Potency [1] 5.65 µM | Potency [2] 7.98 µM | Potency [15] 14.1 µM | Potency [4] 14.2 µM | Potency [6] 0.798 µM
inactive: Potency [5]

O=C1Cc2cc(C(=O)c3ccco3)ccc2N1
inactive: Potency [5]
active: Potency [1] 1.01 µM | Potency [2] 0.565 µM | Potency [15] 0.896 µM | Potency [4] 2.52 µM

O=c1c(Nc2ccc(Cl)c(Cl)c2)c(Nc2nnc(-c3ccncc3)s2)c1=O
active: Potency [1] 2 µM | Potency [2] 11.3 µM | Potency [15] 11.2 µM | Potency [4] 3.98 µM | Potency [6] 8.96 µM
inactive: Potency [5]
